Structures are written as SMILES. Inconclusive results are not listed. A call without a number means that no potency is given here. Activity calls are given as the source filed them. Calls follow the shape of the dose curve; as a rule, active = well fitted curve in the direction sought with a large enough effect; inconclusive = small, poorly fitted or top-dose-only effect, or another doubt; inactive = no such curve, though single readings can be large; an effect the other way counts as inactive or inconclusive.

The record followed here is PubChem BioAssay (NCATS).

Experiment [1] has as its target Aldehyde dehydrogenase, mitochondrial (Homo sapiens) (UniProt P05091). Put plainly: qHTS for Inhibitors of the Aldehyde Dehydrogenase Family (ALDH2) Primary screen (AID 2061308). Also: nearly all actives have a fitted effect of over 55% in size. For orientation: qHTS replaces the single test concentration by a dilution series.
For experiment [2], the target named is Retinaldehyde dehydrogenase 3 (Homo sapiens) (UniProt P47895). Put plainly: qHTS for Inhibitors of the Aldehyde Dehydrogenase Family (ALDH1A3) Primary screen (AID 2061315).

With `CC(=O)N[C@H](C(=O)N[C@@H](C)C(=O)N[C@H](C#N)CC(=O)O)C(C)C`, the Potency result in experiment [1] and in experiment [2] was “inactive” throughout.

For `CCc1ccc(S(=O)(=O)Nc2cnccc2C(=O)Nc2nc(-c3ccccc3)cs2)cc1`, the Potency entry in experiment [1] and in experiment [2] was “inactive” in each case.

Take `CC1=C(CC(=O)O)c2cc(F)ccc2C1=Cc1ccc(S(C)(=O)=O)cc1`: the Potency result in experiment [1] and in experiment [2] was “inactive” throughout.

`O=C(Cn1nc(-c2cccnc2)ccc1=O)NCCc1ccccc1`: the Potency result in experiment [1] and in experiment [2] was “inactive” each time.

In the case of `Cc1ccc(CNc2ncc(N3CCCCC3)cn2)cc1`, the Potency entry in experiment [1] and in experiment [2] was “inactive” in each case.

In the case of `O=S(=O)(c1ccc2c(c1)OCCO2)N1CCN(S(=O)(=O)c2cccc3cccnc23)CC1`, the Potency result in experiment [1] and in experiment [2] was “inactive” each time.

Take `Fc1cc(Cl)cc(-c2ccc(CNc3nc(-c4ccccc4C(F)(F)F)nc4ccccc34)cc2)c1`: the Potency entry in experiment [1] and in experiment [2] was “inactive” throughout.

In the case of `Cc1cc2c(s1)c1cnn(Cc3cccc(C(F)(F)F)c3)c(=O)c1n2C`, the Potency entry in experiment [1] and in experiment [2] was “inactive” in each case.

For `O=C(CNC(=O)c1ccccc1)OC(CCc1ccccc1)C(=O)Nc1cc(C(F)(F)F)ccc1Cl` (centres undefined), the Potency entry in experiment [1] and in experiment [2] was “inactive” in each case.

In the case of `O=C([C@@H](Cc1ccc(O[S+](=O)([O-])c2cccnc2)cc1)N[S+](=O)([O-])c1cccc2cccnc12)N1CCN(c2ccccc2)CC1`, the Potency result in experiment [1] and in experiment [2] was “inactive” in each case.

With `O=S(=O)(NC1CCN(S(=O)(=O)c2ccc3c(c2)OCCO3)CC1)c1c(F)cccc1F`, the Potency entry in experiment [1] and in experiment [2] was “inactive” each time.

With `O=S(=O)(Nc1ccc(-c2ccccc2)cc1)c1ccc(NCc2ccc(Br)cc2O)cc1`, the Potency result in experiment [1] and in experiment [2] was “inactive” in each case.

`Fc1cccc(CNc2ncnc3ccc(-c4ccc5c(c4)OCO5)cc23)c1`: the Potency result in experiment [1] and in experiment [2] was “inactive” each time.

Take `COc1cc(F)c(S(=O)(=O)N2CCN(S(=O)(=O)c3ccc(N)cc3)CC2)c(F)c1`: the Potency result in experiment [1] and in experiment [2] was “inactive” throughout.

Regarding `COc1cccc(N2C(=O)c3ccccc3C2=O)c1`, the Potency entry in experiment [1] and in experiment [2] was “inactive” each time.

As for `COc1ccccc1C1c2c(ncn(-c3ccccc3)c2=N)Oc2ccc3ccccc3c21` (centres undefined), the Potency result in experiment [1] and in experiment [2] was “inactive” each time.

Consider `CCN1CCCC1Cn1c(-c2ccccc2)nc2c(N(CCOC)CCOC)nc(C)nc21` (centres undefined), for which the Potency result in experiment [1] and in experiment [2] was “inactive” in each case.

Take `O=C(OCC#CCSc1nnc(-c2cccc3ccccc23)o1)c1csc2ccccc12`: the Potency result in experiment [1] and in experiment [2] was “inactive” throughout.

For the molecule `O=C(O)c1ccc(O)c2ncccc12`, the Potency result in experiment [1] and in experiment [2] was “inactive” in each case.

For `CCCCC(O)C(=O)Nc1cc(C(F)(F)F)ccc1Cl` (centres undefined), the Potency result in experiment [1] and in experiment [2] was “inactive” in each case.

For the molecule `Cc1ccc(C2=NN(CC(=O)NCCc3ccccc3)C(=O)C2)cc1`, the Potency result in experiment [1] and in experiment [2] was “inactive” throughout.

`COc1cc(N2CCN(C(=S)Nc3cc(C)cc(C)n3)CC2)cc(C(F)(F)F)c1`: the Potency result in experiment [1] and in experiment [2] was “inactive” each time.

In the case of `O=C1c2ccccc2C(=O)N1C1CCCCC1`, the Potency entry in experiment [1] and in experiment [2] was “inactive” throughout.

Turning to `Cc1cnccc1-c1nc(Nc2ccc(F)c(F)c2)c2ccccc2n1`, the Potency entry in experiment [1] and in experiment [2] was “inactive” throughout.

For the molecule `CC(C)(C)c1ccc(NC(=O)c2cccs2)cn1`, the Potency result in experiment [1] and in experiment [2] was “inactive” throughout.

Take `O=C(NCCc1ccc(OCC(F)(F)F)c(OCC(F)(F)F)c1)c1cc2sccc2n1Cc1ccccc1`: the Potency entry in experiment [1] and in experiment [2] was “inactive” each time.

Take `COC(=O)c1ccc(NC(=O)c2nc3ccccc3n(C)c2=O)cc1`: the Potency entry in experiment [1] and in experiment [2] was “inactive” each time.

In the case of `CCCCC1CCC(C(=O)Nc2ccc(S(=O)(=O)Nc3cc(C)on3)cc2)CC1` (centres undefined), the Potency entry in experiment [1] and in experiment [2] was “inactive” each time.

Turning to `O=C(OCC#CCSc1nnc(-c2ccc3ccccc3c2)o1)c1ccc(F)c(F)c1`, the Potency entry in experiment [1] and in experiment [2] was “inactive” in each case.

Take `Brc1ccccc1-c1nc(NCc2ccc(-c3cccnc3)cc2)c2ccccc2n1`: the Potency entry in experiment [1] and in experiment [2] was “inactive” throughout.

On to `Cc1cc(CNc2ncnc3ccc(-c4ccc5c(c4)OCO5)cc23)c(C)o1`, for which the Potency entry in experiment [1] and in experiment [2] was “inactive” each time.

`Nc1cc(-c2nc(Nc3ccc(F)c(F)c3)c3ccccc3n2)ccn1`: the Potency result in experiment [1] and in experiment [2] was “inactive” each time.

`C[C@@H]1O[C@@H](O[C@H]2[C@H](O[C@H]3CC[C@@]4(C)C(CC[C@]5(C)C4CC=C4[C@@H]6CC(C)(C)CC[C@]6(C(=O)O)CC[C@]45C)[C@]3(C)CO)OC[C@H](O)[C@@H]2O)[C@H](O)[C@H](O[C@@H]2OC[C@@H](O)[C@H](O)[C@H]2O)[C@H]1O` (some centres undefined): the Potency result in experiment [1] and in experiment [2] was “inactive” each time.

In the case of `Cc1cc(C)nc(NC(=S)N2CCN(c3ccccn3)CC2)c1`, the Potency result in experiment [1] and in experiment [2] was “inactive” in each case.

For `COc1cccc(C2c3c(ncn(-c4ccccn4)c3=N)Oc3ccc4ccccc4c32)c1` (centres undefined), the Potency result in experiment [1] and in experiment [2] was “inactive” throughout.

On to `COc1ccc(-n2cnc3c(c2=N)C(c2cccc(OC)c2)c2c(ccc4ccccc24)O3)cc1` (centres undefined), for which the Potency entry in experiment [1] and in experiment [2] was “inactive” each time.

For `O=C(Nc1ccc(-c2nc3ccccc3[nH]2)cc1)c1ccc(C(F)(F)F)cc1`, the Potency entry in experiment [1] and in experiment [2] was “inactive” in each case.

Turning to `O=c1c2ccccc2nc2sc(NCc3ccc(Oc4ccccc4)cc3)nn12`, the Potency entry in experiment [1] and in experiment [2] was “inactive” in each case.

With `O=C(Nc1ccc(-c2nc3ccccc3[nH]2)cc1)Nc1ccc2c(c1)OCCO2`, the Potency entry in experiment [1] and in experiment [2] was “inactive” throughout.

In the case of `O=S(=O)(NC1CCC(NS(=O)(=O)c2c(F)cccc2F)CC1)c1ccc2c(c1)OCCO2` (centres undefined), the Potency result in experiment [1] and in experiment [2] was “inactive” each time.

For the molecule `CCn1c(-c2nonc2N)nc2c(C#CC(C)(C)O)ncc(OCC3CCCNC3)c21` (centres undefined), the Potency entry in experiment [1] and in experiment [2] was “inactive” throughout.

For the molecule `COc1ccc(C(=O)Nc2ccc(-c3nc4ccccc4[nH]3)cc2)cc1Br`, the Potency entry in experiment [1] and in experiment [2] was “inactive” in each case.
